Assay outcomes: PubChem BioAssay, several laboratories
aDG glyco act: activators of alpha-DG glycosylation, primary screen, uHTS, Pro5-aDG cells, AlphaScreen; alpha-DG glycosylation AlphaScreen (IIH6); 0% Pro5, 100% B10-LARGE cell signal; activation, % at 10 µM; hit rate 0.22% among 360,000; AID 624168, 2012;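 active = activation of at least 8% versus controls, or a plate z-score of at least 8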;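 note: Pro5 are CHO cells carrying HIG-tagged alpha-DG that lacks glycosylation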
EBNA-1 inh: EBNA-1 DNA-binding inhibitors, primary screen, biochemical, fluorescence polarization; AID 1950, 2009; inhibition, % at 14.8 µM; hit rate 0.34% among 300,000; in the data active = inhibition above about 28%
NR1D1 modulator: modulators of Rev-erb alpha DNA binding, primary screen, biochemical, FITC-DNA, fluorescence polarization, uHTS. Nuclear receptor subfamily 1 group D member 1 (Homo sapiens), P20393. Rev-erbα–FITC-DNA binding, 90 min. activity, % at 10 µM. hit rate 0.79% among 370,000. AID 1259318, 2017;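 active = activity above about 14%, limit read from the data; passing the limit was not always enough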
Target sequence (P20393 whole entry, looked up): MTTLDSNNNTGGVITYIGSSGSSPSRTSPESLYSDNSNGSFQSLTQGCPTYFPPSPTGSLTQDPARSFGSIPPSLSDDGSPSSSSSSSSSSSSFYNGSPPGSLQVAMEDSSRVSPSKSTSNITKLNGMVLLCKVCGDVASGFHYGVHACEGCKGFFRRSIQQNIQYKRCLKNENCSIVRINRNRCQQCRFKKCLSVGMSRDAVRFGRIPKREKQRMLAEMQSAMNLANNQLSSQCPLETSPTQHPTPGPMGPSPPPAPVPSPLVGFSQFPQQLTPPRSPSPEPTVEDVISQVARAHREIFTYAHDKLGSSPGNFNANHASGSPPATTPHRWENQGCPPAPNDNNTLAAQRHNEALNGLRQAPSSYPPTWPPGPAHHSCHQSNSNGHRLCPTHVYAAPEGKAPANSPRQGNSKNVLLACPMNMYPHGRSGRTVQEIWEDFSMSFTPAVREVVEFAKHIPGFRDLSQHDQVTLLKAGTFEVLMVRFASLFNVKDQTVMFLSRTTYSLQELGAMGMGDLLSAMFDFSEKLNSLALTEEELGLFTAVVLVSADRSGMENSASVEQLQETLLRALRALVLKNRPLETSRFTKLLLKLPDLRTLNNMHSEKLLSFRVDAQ
PG9 Ab binder: binders of HIV-1 gp120 antibody PG9, primary screen, biochemical, TR-FRET; TR-FRET gp120-PG9 antibody binding; inhibition, % at 6.7 µM; hit rate 0.43% among 360,000; in the data active = inhibition above about 8.5%
ZTA counter: ZTA (EBV) inhibition in EBNA-1 counter-screen; AID 2234; hit rate 0.15% among 320,000; inhibition, % at 11 µM; ZTA-DNA binding, fluorescence polarization; in the data active = inhibition above about 33%
NCF1 inh: p47phox/p22phox peptide binding inhibitors, primary screen, biochemical, uHTS, NADPH oxidase regulatory subunit. fluorescence polarization, 2 h. inhibition, % at 24.7 µM. hit rate 0.53% among 220,000. AID 1274, 2008;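 active = inhibition above about 30%, limit read from the data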
EBNA-1 confirm: EBNA-1 DNA-binding inhibitors, retest, confirmation, biochemical, fluorescence polarization, triplicate. shares compounds with EBNA-1 inh. Recombinant EBNA-1 DBD, Cy5-DNA fluorescence polarization. inhibition, % at 14.8 µM. hit rate 35% among 830. AID 2292, 2010;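 active = mean inhibition across replicates above a set limit taken from the earlier primary screen, cut at about 28% in these data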
ZTA DNA inh trip: EBV Zta DNA binding inhibitors, counter-screen for EBNA-1 inhibitor project, biochemical, fluorescence polarization, triplicate. shares compounds with EBNA-1 inh. Zta-ZRE DNA binding, Cy5 fluorescence polarization. inhibition, % at 11.1 µM. 830 tested, under 10 active. AID 2328, 2010;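 active = mean inhibition over triplicates above a set limit taken from the primary EBNA-1 screen, cut at about 37% in these data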;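 note: purified full length Zta protein with Cy5 labeled ZRE DNA probe; inhibitors lower polarization by freeing the labeled DNA probe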
Of the large screens only hits and unclear results are named; the others gave an inactive call (follow-up assays come after a bar, where shown). This is a sample that favours compounds with a hit; in the whole collection about 1.9% have one here.

CC(C)Cn1c(N)c(C(=O)COC(=O)c2ccc3c(c2)OCCO3)c(=O)n(C)c1=O	EBNA-1 inh 29 | EBNA-1 confirm 32 | ZTA DNA inh trip inactive
O=C(C1CCN(c2ncnc3c2sc2cccc(F)c23)CC1)N1CCN(C(=O)C2CCCO2)CC1 (stereo not given)	none (no result: aDG glyco act, EBNA-1 inh, PG9 Ab binder, ZTA counter, NCF1 inh)
CC(C)N(Cc1cn(Cc2ccccc2)nn1)S(=O)(=O)c1ccc(F)cc1Br	none (no result: aDG glyco act, EBNA-1 inh, PG9 Ab binder, ZTA counter, NCF1 inh)
Cc1ccc(-n2nc3c(c2NC(=O)c2ccc4c(c2)OCO4)CSC3)cc1	EBNA-1 inh 47 | EBNA-1 confirm inactive | ZTA DNA inh trip inactive
O=C(NCCc1ccc(F)cc1)c1ccc2c(c1)ncn2C1CCCCC1	none (no result: aDG glyco act, EBNA-1 inh, PG9 Ab binder, ZTA counter, NCF1 inh)
Cc1cccc(-c2cccc3c4c([nH]c23)[C@@H]2C[C@H](N(C)C(=O)Nc3ccccc3)[C@H]([C@H](C)O)C(=O)N2CC4)c1	none (no result: aDG glyco act, EBNA-1 inh, PG9 Ab binder, ZTA counter, NCF1 inh)
COc1ccc(C(C(=O)N(C)C2CCCC2)N(Cc2ccc(F)cc2)C(=O)c2csc3ccc(Cl)cc23)cc1OC (stereo not given)	none (no result: aDG glyco act, EBNA-1 inh, PG9 Ab binder, ZTA counter, NCF1 inh)
COc1ccc2c(c1)C(=O)C(=O)N2CCS(=O)(=O)c1ccccc1	none (no result: NCF1 inh)
NC[C@H]1O[C@H](O[C@@H]2[C@H](O)[C@@H](O[C@H]3O[C@H](CO)[C@@H](O)[C@H](N)[C@H]3O)[C@H](N)C[C@@H]2N)[C@H](O)[C@@H](O)[C@@H]1O	none (no result: aDG glyco act, EBNA-1 inh, PG9 Ab binder, ZTA counter, NCF1 inh)
COc1ccc(Nc2nc(N(C)c3ccccc3)nc(N)c2[N+](=O)[O-])cc1	EBNA-1 inh 34 (no result: NCF1 inh) | EBNA-1 confirm 40 | ZTA DNA inh trip inactive
COc1ccc(C([O-])=Nc2ccc[n+](-c3nc4ccccc4nc3NS(=O)(=O)c3ccccc3)c2)cc1	EBNA-1 inh 29 (no result: aDG glyco act) | EBNA-1 confirm inactive | ZTA DNA inh trip inactive
COc1nccc(Nc2ccccc2)c1C#N	NCF1 inh 44.1
COc1cc(/C=C2\SC(=O)N(CC(=O)Nc3ccccc3F)C2=O)cc(Cl)c1O	none (no result: NCF1 inh)
CCOC(=O)N/N=C(/C)c1ccc([N+](=O)[O-])o1	EBNA-1 inh 36 | EBNA-1 confirm inactive | ZTA DNA inh trip inactive
CN(C)c1ccc(C(=O)OCC(=O)NCCNC(=O)COC(=O)c2ccc(N(C)C)cc2)cc1	none (no result: NCF1 inh)
CCn1c(SCC(=O)NN=Cc2c(C)nn(-c3ccccc3)c2C)nnc1-c1ccc(OC)c(OC)c1	none (no result: aDG glyco act, EBNA-1 inh, PG9 Ab binder, ZTA counter, NCF1 inh)
Cc1ccc(N2CCN(C3=NC(=O)/C(=C\c4cn[nH]c4-c4ccccc4)S3)CC2)cc1	EBNA-1 inh 93 | EBNA-1 confirm 43 | ZTA DNA inh trip inactive
NS(=O)(=O)c1ccc(NC(=O)c2ccc(S(=O)(=O)N3CCc4ccccc43)cc2)cc1	EBNA-1 inh 94 | EBNA-1 confirm inactive | ZTA DNA inh trip inactive
O=S(=O)(Nc1nc2ccccc2nc1-[n+]1cccc(N=C([O-])c2ccccc2Cl)c1)c1ccccc1	none (no result: aDG glyco act, NR1D1 modulator, PG9 Ab binder)
COC(=O)c1c(C)[nH]c(C(=O)/C=C/c2ccccc2)c1C	none
C#CCN1CC(N2CCN(CCO)CC2)CS1(=O)=O (stereo not given)	none (no result: aDG glyco act, EBNA-1 inh, PG9 Ab binder, ZTA counter, NCF1 inh)
COC(=O)CNC(=O)CNC(=O)c1nn(-c2ccc(OC)c(OC)c2)c(=O)c2ccccc12	none (no result: NCF1 inh)
CCOc1ccc(/C=N/NC(=O)c2ccc(CSc3nc4ccccc4[nH]3)cc2)cc1	EBNA-1 inh 33 | EBNA-1 confirm 39 | ZTA DNA inh trip inactive
CC(=O)c1cccc(NC(=S)N2CCN(CCN3C(=O)c4cccc5cccc(c45)C3=O)CC2)c1	EBNA-1 inh 34 | EBNA-1 confirm inactive | ZTA DNA inh trip inactive
CC(=O)Nc1ccc(NC(=O)CSc2ccc(-c3ccc4c(c3)OCO4)nn2)cc1	EBNA-1 inh 49 | EBNA-1 confirm inactive | ZTA DNA inh trip inactive
CC(=O)Nc1cccc2c1C(=O)N(c1ccccc1C)C2=O	none
CCc1cc(C(=O)N(CC(C)C)c2c(N)n(Cc3ccccc3)c(=O)[nH]c2=O)sc1C	EBNA-1 inh 33 (no result: NCF1 inh) | EBNA-1 confirm inactive | ZTA DNA inh trip inactive
Cn1c(=O)cc(OCCCC(=O)Nc2cc(-c3cn[nH]c3)ccn2)c2ccccc21	none (no result: aDG glyco act, EBNA-1 inh, PG9 Ab binder, ZTA counter, NCF1 inh)
O=S(=O)(NCCOc1ccccc1)c1ccc2ccccc2c1	EBNA-1 inh 31 | EBNA-1 confirm inactive | ZTA DNA inh trip inactive
COc1ccc(S[C@]2(C(=O)N3CCCC3)CC(=O)N(c3ccccc3OC)[C@@H]2c2ccc(OC)cc2)cc1	none (no result: aDG glyco act, EBNA-1 inh, PG9 Ab binder, ZTA counter, NCF1 inh)
O=C(N/N=C/c1ccc(COc2ccc(Br)cc2)o1)c1ccco1	EBNA-1 inh 59 | EBNA-1 confirm inactive | ZTA DNA inh trip inactive
COC(=O)CSc1nc2cc(OC)ccc2cc1C#N	none
CCN(CC)S(=O)(=O)c1ccc(C(=O)Nc2nnc(NC(=S)Nc3ccccc3)s2)cc1	EBNA-1 inh 38 | EBNA-1 confirm 75 | ZTA DNA inh trip inactive
CCOc1ccc(NC(=O)CCC(=O)NNC(=O)COc2ccc(C)cc2Br)cc1	EBNA-1 inh 51 (no result: NCF1 inh) | EBNA-1 confirm 99 | ZTA DNA inh trip inactive
N#Cc1ccccc1OCC(=O)Nc1c(C(=O)C2CC2)oc2ccccc12	EBNA-1 inh 30 | EBNA-1 confirm 92 | ZTA DNA inh trip inactive
N#Cc1cc2c(nc1SCC(=O)Nc1nccs1)CCCCC2	EBNA-1 inh 30, PG9 Ab binder 37 | EBNA-1 confirm inactive | ZTA DNA inh trip inactive
Cc1cccc(C)c1NC(=O)c1ccc([N+](=O)[O-])s1	none
O=C(CCCl)NC1CCCCN(Cc2ccc(OC(F)(F)F)cc2)C1=O (stereo not given)	none (no result: aDG glyco act, EBNA-1 inh, PG9 Ab binder, ZTA counter, NCF1 inh)
COc1cc(C(=O)NC2CCCCN(Cc3ccc(Cl)cc3)C2=O)cc(OC)c1OC (stereo not given)	none (no result: aDG glyco act, EBNA-1 inh, PG9 Ab binder, ZTA counter, NCF1 inh)
COc1ccc(-c2cn(Cc3ccc(C(=O)c4ccccc4)cc3)nn2)cc1	EBNA-1 inh 28 (no result: aDG glyco act, NCF1 inh) | EBNA-1 confirm inactive | ZTA DNA inh trip inactive
O=C(c1ccccc1I)N1CCC(Oc2cccnc2)CC1	none (no result: aDG glyco act, EBNA-1 inh, PG9 Ab binder, ZTA counter, NCF1 inh)
Cc1ccc(-c2nc3ncccc3o2)cc1NC(=O)Cc1ccc(Cl)cc1	none
CC(C)(C)NC(=O)[C@H](c1cccnc1)N(C(=O)c1ccco1)c1ccc(C(C)(C)C)cc1	none (no result: aDG glyco act, EBNA-1 inh, PG9 Ab binder, ZTA counter, NCF1 inh)
CCOC(=O)c1c(C)oc2ccc(O)c(CN(C)C)c12	none
